Records with an inconclusive call do not appear. Entries that show only a call come without a potency. A number with no mark means an inactive call. Calls of active or inactive are those of the source. Calls come from the whole dose curve; as a rule, active = well fitted inhibition curve with a large enough effect; inconclusive = small, poorly fitted or top-dose-only effect; inactive = flat fitted curve, though single readings scatter.
Assay: qHTS to identify inhibitors of the type 1 interferon - major histocompatibility complex class I in skeletal muscle: primary screen against the NCATS Pharmaceutical Collection (AID 1347407)
Settings: human skeletal muscle cells, IFN-b-induced MHC-I HiBiT luminescence, 24 h; series mostly up to 45.9 µM
From the text: Assay Submitter (PI): Travis B. Kinder Ph.D. & James Inglese Ph.D.
Assay Development and Screening Technology Laboratory (ADST)
National Center for Advancing Translational Sciences (NCATS), Rockville, MD
National Institute of Health (NIH), Bethesda, Maryland
Idiopathic inflammatory myopathies, collectively referred to as myositis, are a group of rare autoimmune diseases characterized by skeletal muscle inflammation, weakness, and usually accompanied by systemic pathologies of the skin, lungs, or vasculature. Current immunosuppressive therapies and glucocorticoids are often not curative and are accompanied by harsh side effects, especially in children with juvenile myositis. We initiated a drug repurposing and development program to identify more targeted, less toxic therapeutics to treat myositis. Although its cause is not known, muscle from a subset of patients have an abundance of the inflammatory type 1 interferon (IFN) and a down-stream product major histocompatibility complex class I (MHC class I), which are both thought to contribute to damage and weakness. We conducted quantitative high throughput screening on 6,576 compounds (4,679 unique) through a series of cell-based assays to identify those that inhibit the IFN-stimulated expression of MHC class I in muscle precursor cells (myoblasts). The compound identification and evaluation strategy utilized a primary screen with reporter-tagged MHC class I in genome-engineered myoblasts, ATP content counter screen for viability, HLA-ABC immunofluorescence secondary screen, and HLA-B RT-qPCR tertiary screen.
The primary screen utilized CRISPR/Cas9 genome-engineering of immortalized human myoblasts, C25cl48, where a pro-luminescent reporter HiBit was fused to the C-terminus of endogenous MHC class I allele HLA-B*08:01 (HLA-B HiBit myoblasts). HiBit is an 11 amino acid fragment of NanoLuc luminescent reporter (Promega Corporation), and when complexed to the larger LgBit fragment, the reconstituted enzyme produces light in the presence of furimazine substrate (Schwinn et al., 2018). Briefly, HLA-B HiBit myoblasts were plated into 1536-well plates, treated with 4.0 ng/ml human IFN-beta and 2,816 compounds from the NCATS Pharmaceutical Collection (NPC) that contains all drugs approved in the US, EU, and Japan (Huang et al., 2011) in an 8-point, 1:5 titration with a high final concentration of 46 uM. After 24 hrs of treatment, cells were assayed by Nano-Glo HiBiT Lytic Detection System (Promega) and luminescence measured by a ViewLux 1430 Ultra HTS (Perkin Elmer).
Huang R, Southall N, Wang Y, Yasgar A, Shinn P, Jadhav A, Nguyen D-T, Austin CP. 2011. The NCGC pharmaceutical collection: a comprehensive resource of clinically approved drugs enabling repurposing and chemical genomics. Sci Transl Med 3:80ps16. doi:10.1126/scitranslmed.3001862
Schwinn MK, Machleidt T, Zimmerman K, Eggers CT, Dixon AS, Hurst R, Hall MP, Encell LP, Binkowski BF, Wood K V. 2018. CRISPR-Mediated Tagging of Endogenous Proteins with a Luminescent Peptide. ACS Chem Biol 13:467-474. doi:10.1021/acschembio.7b00549
PROTOCOL TABLE (as described by Inglese et al., 2007)
SEQUENCE No. (e.g., 1, 2, 3, etc.); […] (e.g., Cells, Incubation, Reagent, etc.); VALUE; DESCRIPTION
1a; Cells; 5 uL; Use a Multidrop Combi (Thermo Scientific) to seed 350 cells/well into nine Greiner 1536 well white/solid bottom, high base, TC plates in 5 ul/well of iHSKM growth medium (GM) without dexamethasone into columns 1+2. Add metal lids with gas-exchange holes
1b; Cells; 5 uL; Use a Multidrop Combi (Thermo Scientific) to seed 350 cells/well into nine Greiner 1536 well white/solid bottom, high base, TC plates in 5 ul/well of iHSKM GM without dexamethasone + 4 ng/ml IFN-b into columns 3 - 48. Add metal lids with gas-exchange holes
2; Incubate; 1 hr; Incubate at 37 C, 5% CO2, 95% RH
[…]
In the case of `C[C@@H]1CN(c2c(F)c(N)c3c(=O)c(C(=O)O)cn(C4CC4)c3c2F)C[C@H](C)N1`, the Potency is reported as “inactive”. For `Cn1c(=O)c2c(ncn2CC(O)CO)n(C)c1=O` (stereo not given), the Potency was “inactive”. For `CC1=NN(c2ccccc2)C(=O)C1`, the Potency was “inactive”. For `CC1(C)[C@H](C(=O)O)N2C(=O)C[C@H]2S1(=O)=O`, the Potency was “inactive”. In the case of `NC(=O)c1cccnc1`, the Potency is reported as “inactive”. In the case of `Cc1onc(-c2ccccc2Cl)c1C(=O)N[C@@H]1C(=O)N2[C@@H]1SC(C)(C)[C@@H]2C(=O)O`, the Potency is reported as “inactive”. In the case of `CCCOc1ccc(C(=O)OCCN(CC)CC)cc1N`, the Potency is reported as “inactive”. With `Cc1nnc(C(=O)NC(C)(C)c2nc(C(=O)NCc3ccc(F)cc3)c(O)c(=O)n2C)o1` the Potency was “inactive”. For `CCOC(=O)[C@H](CCc1ccccc1)N[C@H]1CS[C@H](c2cccs2)CN(CC(=O)O)C1=O`, the Potency was “inactive”. In the case of `O=c1cc(O)c(Cl)c[nH]1`, the Potency is reported as “inactive”. In the case of `COc1cc(NS(=O)(=O)c2ccc(N)cc2)nc(OC)n1`, the Potency is reported as “inactive”. In the case of `COc1c(N2CCNC(C)C2)c(F)cc2c(=O)c(C(=O)O)cn(C3CC3)c12` (stereo not given), the Potency is reported as “inactive”. For `CC1=CC(=O)c2ccccc2C1=O`, the Potency was “inactive”. In the case of `CCC(=O)O[C@]1(C(=O)CCl)[C@@H](C)C[C@H]2[C@@H]3CCC4=CC(=O)C=C[C@]4(C)[C@@]3(F)[C@@H](O)C[C@@]21C`, the Potency is reported as “inactive”. With `NC(N)=NC(N)=NCCc1ccccc1` the Potency was “inactive”. In the case of `N[C@@H](C(=O)N[C@@H]1C(=O)N2C(C(=O)O)=C(Cl)CS[C@H]12)c1ccccc1`, the activity change, negative = inhibition is reported as 3% [at 9.18 µM]. With `O=S(=O)(O)CCS` the Potency was “inactive”. With `NC(=O)N1c2ccccc2CC(=O)c2ccccc21` the Potency was “inactive”. For `C[C@]12C=CC(=O)C=C1CC[C@@H]1[C@@H]2C(=O)C[C@@]2(C)[C@H]1CC[C@]2(O)C(=O)CO`, the Potency was “inactive”. With `COc1ccc2c(c1)c(CC(=O)OCC(=O)O)c(C)n2C(=O)c1ccc(Cl)cc1` the Potency was “inactive”. For `CNS(=O)(=O)CCc1ccc2[nH]cc(C3CCN(C)CC3)c2c1`, the Potency was “inactive”. For `CNNCc1ccc(C(=O)NC(C)C)cc1`, the Potency was “inactive”. For `CNC1CCCN(c2c(F)cc3c(=O)c(C(=O)O)cn(C4CC4)c3c2OC)C1` (stereo not given), the Potency was “inactive”. In the case of `CCCN[C@H]1CCc2nc(N)sc2C1`, the Potency is reported as “inactive”. In the case of `O[C@@H](CNC[C@H](O)[C@H]1CCc2cc(F)ccc2O1)[C@@H]1CCc2cc(F)ccc2O1`, the Potency is reported as 26.4 µM (active). With `COc1cnc(NS(=O)(=O)c2ccc(N)cc2)nc1` the Potency was “inactive”. In the case of `CC(N)C12CC3CC(CC(C3)C1)C2` (stereo not given), the Potency is reported as “inactive”. For `CC[C@H](C)C(=O)O[C@H]1C[C@@H](C)C=C2C=C[C@H](C)[C@H](CC[C@@H]3C[C@@H](O)CC(=O)O3)[C@H]21`, the Potency was “inactive”. With `O=P(O)(O)C(O)(Cc1cccnc1)P(=O)(O)O` the Potency was “inactive”. With `COc1nc(N)nc2c1ncn2[C@@H]1O[C@H](CO)[C@@H](O)[C@@H]1O` the Potency was “inactive”. For `Cc1cccc(N(C)C(=S)Oc2ccc3ccccc3c2)c1`, the Potency was “inactive”. With `Nc1[nH]c(=O)ncc1F` the Potency was “inactive”. With `CC(C)OC(=O)C(C(=O)OC(C)C)=C1SC=CS1` the Potency was “inactive”. For `COc1ccc(C(=O)CC(=O)c2ccc(C(C)(C)C)cc2)cc1`, the Potency was “inactive”. In the case of `COc1ccc2cc3[n+](cc2c1OC)CCc1cc2c(cc1-3)OCO2`, the Potency is reported as “inactive”. For `CC(=O)[C@H]1CC[C@H]2[C@@H]3CC=C4C[C@@H](O)CC[C@]4(C)[C@H]3CC[C@]12C`, the Potency was “inactive”. In the case of `NS(=O)(=O)c1cc2c(cc1Cl)NC(C(Cl)Cl)NS2(=O)=O` (stereo not given), the Potency is reported as “inactive”. With `COC(c1ccccc1)(c1ccccc1)[C@H](Oc1nc(C)cc(C)n1)C(=O)O` the Potency was “inactive”. With `CN1CCCC(n2nc(Cc3ccc(Cl)cc3)c3ccccc3c2=O)CC1` (stereo not given) the Potency was “inactive”. In the case of `CC(C)OC(=O)OCOP(=O)(CO[C@H](C)Cn1cnc2c(N)ncnc21)OCOC(=O)OC(C)C`, the Potency is reported as “inactive”.

Source: PubChem BioAssay (NCATS)
Potency is the fitted concentration of half-maximal effect.
